A selection: hits, their analogues and other compounds. The true share with any hit is near 3%.
S16 viability – cytotoxicity in S16 Pmp22-F2sN Schwann cells. S16 Pmp22-F2sN Schwann cells viability, CellTiter-Glo, 24 h. Potency, µM (titrated, usually from 57.5 µM), usual class: cytotoxic. actives 0.48% (n = 43,000); also: nearly all actives have a fitted effect of over 65% in size
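Rat S16 Schwann reporter line, 24 h treatment with library compounds delivered at 23 nL per well. Cell viability by CellTiter-Glo luminescence.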
PMP22 txn prim – modulates PMP22 transcription in S16 Schwann cells. S16 Pmp22-F2sN Schwann cells (luciferase reporters placed in the Pmp22 gene), FLuc/NLuc coincidence luminescence, 24 h. Potency, µM (top dose mostly 57.5 µM), actives largely listed as inhibitors. actives 2% (n = 43,000); active = clear falling dose curves in both reporters; inconclusive = both reporters move, but less clearly or upward; inactive = either reporter flat; the % is the NLuc reporter signal
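S16(c9) Schwann cells with FLuc/NLuc coincidence reporter in the Pmp22 3' UTR; compounds pin-transferred, 24 h at 37C. Dual-luciferase read: FLuc first, then NLuc after Stop&Glo, each 10 min at room temperature.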
p53null 39C kill – selectivity test: cytotoxicity in p53 null cells, nonpermissive temperature; H1299 p53-null (neo) cells, 39C, ATPlite viability, 24 h; Potency, µM (titrated, usually from 46.1 µM), usual class: cytotoxic; actives 0.97% (n = 55,000); AID 904; also: nearly all actives have a fitted effect of over 50% in size
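H1299 lung cancer cells, p53-null (H1299-neo) or expressing p53 A138V (H1299-p53A138V), were plated overnight at 37C, then exposed to compounds at up to 46 uM for 24 hr at 39C. Viability was read by ATP-based luminescence.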
mTORC1 inh – inhibitors of mTORC1 signaling in Tsc2-/- p53-/- MEF cells; Tsc2-/- p53-/- MEF, phospho-rpS6 immunofluorescence/PI, 24 h; Potency, µM (titrated, usually from 38.3 µM), hits mostly inhibitors; actives 0.78% (n = 44,000); AID 493208; also: nearly all actives have a fitted effect of over 50% in size
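Tsc2-/-, p53-/- mouse embryonic fibroblasts (empty-vector line) exposed to compound 24 hrs at 37 C, fixed, immunostained for phospho-rpS6 and counterstained with propidium iodide. Acumen laser scanning gives % positive cells from Alexa 488/PI ratio, thresholded using 7.5 nM rapamycin; PI count gives viability.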
p53null 32C tox – kills p53 null cells at the permissive temperature. H1299-neo p53 null cells, ATP luminescence, 24 h, 32C. Potency, µM (highest dose often 46.1 µM), usual class: cytotoxic. actives 0.62% (n = 55,000); also: nearly all actives have a fitted effect of over 55% in size
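Luminescent ATP readout gave cell viability of p53-null H1299-neo cells after a 24 h compound exposure at the permissive 32C. Titrations ran up to 46 uM, and AC50s were fitted with the standard Hill equation.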
OvCa metastasis – ovarian cancer metastasis inhibition, 3D TME model. SKOV3ip1-GFP adhesion/invasion on 3D omental model, fluorescence. Potency, µM (doses to about 45.8 µM), usual class: inhibitors. actives 0.1% (n = 46,000); also: nearly all actives have a fitted effect of over 65% in size
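A 3D layer of primary human omental fibroblasts, mesothelial cells, fibronectin and collagen I, grown 48 hr, received SKOV3ip1-GFP cells in serum-free medium plus compounds at 0.36-46 umol/L. After 2 hr RT and 16 hr 37 C, fixed adherent GFP cells were counted; normalized to DMSO and tomatine.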
NLuc sat counter – counter-screen for PMP22 expression modulators: NanoLuc inhibition, saturating substrate; shares compounds with PMP22 txn prim; Secreted NLuc enzyme (filtered S16 cell medium), Nano-Glo luminescence; Potency, µM (series often up to 57.5 µM), usual class: inhibitors; actives 4% (n = 690); AID 1508638
NLuc Km counter – inhibits NanoLuc under Km conditions, PMP22 counter-screen; shares compounds with PMP22 txn prim; secreted NLuc enzyme, coelenterazine luminescence, Km conditions; Potency, µM (series often up to 57.5 µM), hits mostly inhibitors; actives 5% (n = 690)
FLuc ctr PMP22 – firefly luciferase enzyme inhibition artifact for PMP22 screen | shares compounds with PMP22 txn prim | 690 tested, under 10 active | Potency, µM (titrated, usually from 57.5 µM), actives largely listed as inhibitors | purified P. pyralis FLuc, luminescence, 10 min | AID 1508640
Target sequence (P08659 whole entry, looked up): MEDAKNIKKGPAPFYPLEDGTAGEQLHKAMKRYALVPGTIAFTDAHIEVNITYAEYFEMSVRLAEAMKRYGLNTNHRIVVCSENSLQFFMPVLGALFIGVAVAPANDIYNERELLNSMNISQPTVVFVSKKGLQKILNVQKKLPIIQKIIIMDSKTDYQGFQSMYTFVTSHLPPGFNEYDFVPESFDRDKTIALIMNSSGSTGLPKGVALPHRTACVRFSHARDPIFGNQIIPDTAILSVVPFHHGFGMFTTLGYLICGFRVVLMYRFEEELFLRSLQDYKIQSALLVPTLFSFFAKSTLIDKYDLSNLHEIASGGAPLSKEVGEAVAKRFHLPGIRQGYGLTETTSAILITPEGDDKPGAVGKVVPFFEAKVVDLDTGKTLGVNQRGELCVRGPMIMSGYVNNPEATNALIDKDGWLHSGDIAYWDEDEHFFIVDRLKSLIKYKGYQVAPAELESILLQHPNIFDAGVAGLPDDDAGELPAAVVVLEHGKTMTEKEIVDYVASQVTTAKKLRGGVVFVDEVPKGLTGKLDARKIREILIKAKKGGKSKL
S16 viab conf – S16 Schwann cell cytotoxicity, confirmatory; shares compounds with PMP22 txn prim; S16 Schwann cells viability, CellTiter-Glo ATP luminescence, 24 h; Potency, µM (doses to about 57.5 µM), actives largely listed as cytotoxic; actives 7% (n = 690)
PMP22 txn conf – confirmation of modulators of PMP22 gene transcription in S16 cells; Potency, µM (titrated, usually from 57.5 µM), usual class: inhibitors; shares compounds with PMP22 txn prim; S16 Schwann cells Pmp22-F2sN, dual luciferase, 24 h; AID 1508646; actives 22% (n = 690); active = clear falling dose curves in both reporters; inconclusive = both reporters move, but less clearly or upward; inactive = either reporter flat; the % is the FLuc reporter signal
PMP22 prot conf – confirmation of modulators of rat PMP22 protein expression. shares compounds with PMP22 txn prim. S16 Schwann cells Pmp22-HiBiT, luminescence, 48 h. Potency, µM (titrated, usually from 27.9 µM), actives largely listed as inhibitors. 95 tested, under 10 active. AID 1508647
Target sequence (P25094 whole entry, looked up): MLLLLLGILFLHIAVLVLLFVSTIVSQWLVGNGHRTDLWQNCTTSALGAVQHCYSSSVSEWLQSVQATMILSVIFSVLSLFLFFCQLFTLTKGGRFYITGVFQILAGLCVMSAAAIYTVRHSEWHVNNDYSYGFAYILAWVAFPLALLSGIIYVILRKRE
Numbers stand for hits; n = inactive; u = inconclusive; x = no result shown. Unless noted, calls follow the shape of the dose curve; as a rule, active = well fitted curve in the direction sought with a large enough effect; inconclusive = small, poorly fitted or top-dose-only effect, or another doubt; inactive = no such curve, though single readings can be large; an effect the other way counts as inactive or inconclusive.

SMILES	S16 viability	PMP22 txn prim	p53null 39C kill	mTORC1 inh	p53null 32C tox	OvCa metastasis	NLuc sat counter	NLuc Km counter	FLuc ctr PMP22	S16 viab conf	PMP22 txn conf	others
O=C1CCCC2=C1C(c1[nH]ncc1Cl)N=C(Nc1nc3ccccc3o1)N2 (stereo unspecified)	x	x	x	x	x	n	x	x	x	x	x
N[C@@]1(C(=O)O)CS(=O)(=O)[C@H]2[C@H](C(=O)O)[C@H]21	x	x	x	x	x	n	x	x	x	x	x
COc1ccc(C(=O)Nc2ccc3nc(N4CCC(C)CC4)cc(C)c3c2)cc1	n	n	u	n	u	n	x	x	x	x	x
CCS(=O)(=O)c1ncc(Cl)c(C(=O)Nc2c(C(=O)c3ccc(C)cc3)oc3ccccc23)n1	u	2.1µM	n	n	n	n	n	u	n	u	9.3µM	PMP22 prot conf=n
CCCCN(Cc1ccco1)C(=O)c1cc2c(s1)-c1c(C)cccc1OC2	n	u	n	n	n	n	x	x	x	x	x
COc1ccccc1Nc1nn2c(=O)c3ccc(C(=O)Nc4ccc(F)cc4)cc3nc2s1	n	3µM	n	n	n	n	n	n	n	14µM	5.8µM	PMP22 prot conf=u
CCC(=O)N1CCc2cc(S(=O)(=O)CCC(=O)N3CCN(c4ccc(Cl)cc4)CC3)ccc21	n	17µM	n	n	n	n	u	n	n	n	u
COC(=O)[C@@H]1[C@H]2C[C@@H]3c4[nH]c5ccccc5c4CCN3C[C@@H]2CC[C@@H]1O	x	x	x	x	x	n	x	x	x	x	x
CC(C)OCCCNC(=O)c1ccc(-n2c(-c3ccccc3)cc3c2CCCC3)cc1	n	13µM	n	n	n	n	n	n	n	n	u
O=S(=O)(NCC(c1ccco1)S(=O)(=O)c1cccs1)c1ccc(F)c(C(F)(F)F)c1 (stereo unspecified)	2.5µM	7.3µM	n	n	n	n	x	x	x	x	x
Cc1ccccc1NC(=O)c1ccc(F)c(S(=O)(=O)N(C)C2CCCCC2)c1	n	5.01µM	n	n	n	n	n	u	n	n	n
COc1ccc(-c2onc(C)c2C)cc1S(=O)(=O)Nc1cc(Cl)ccc1C	n	u	n	n	n	n	u	u	n	n	u
CC(C)NC(=O)c1ccc(-n2c(-c3ccccc3)cc3c2CCCC3)cc1	u	14µM	n	u	n	n	n	n	n	u	n
CC(=O)N1c2ccc(S(=O)(=O)NCC3CCC(C(=O)Nc4cc(C)ccc4C)CC3)cc2CC1C (stereo unspecified)	u	u	n	n	n	n	n	n	n	n	n
N#Cc1ccc(NS(=O)(=O)c2ccc(-c3cnc(C4CC4)o3)cc2)cc1	u	u	n	n	n	n	x	x	x	x	x
COc1ccc(C(=O)CC2(O)C(=O)N(Cc3ccccc3Cl)c3ccccc32)cc1 (stereo unspecified)	n	u	n	u	n	n	x	x	x	x	x
CCc1ccc(NC(=O)CC2C(=O)OCCN2CC)cc1 (stereo unspecified)	u	15µM	x	u	x	n	n	n	n	n	u
Cc1ccc(-c2cc3ncc4c(n3n2)-c2ccccc2OC4)cc1	n	n	x	n	x	n	x	x	x	x	x
CCOc1ccccc1N(CC)C(=O)c1cc2c(=O)n(CC)c3ccccc3c2s1	n	u	u	n	n	n	x	x	x	x	x
Cc1ccc(CN2C(=O)C(O)(c3c(C)[nH]c4ccccc34)c3ccccc32)cc1 (stereo unspecified)	n	8.16µM	n	u	n	n	u	u	n	n	17.2µM	PMP22 prot conf=n
CCn1c(=O)c2cc(C(=O)NC3CCC(C)CC3)sc2c2ccccc21 (stereo unspecified)	u	17µM	n	n	n	n	u	n	n	n	n
O=C(NC1CCN(Cc2ccccc2)CC1)c1ccc(Cn2c(=O)c3ccccc3n(Cc3ccccc3)c2=O)cc1	n	n	n	n	n	n	x	x	x	x	x
CCn1c(=O)c2cc(C(=O)NCCCN3CCN(C)CC3)sc2c2ccccc21	n	11.3µM	n	n	n	n	n	n	n	n	n
CCCC1=Nc2cc(C(=O)NC3CCCC3)ccc2Sc2ccc(C)cc21	n	3.65µM	u	n	n	n	n	n	n	n	4.44µM
Cc1cccc(Nc2c3c(nc4nncn24)CCC3)c1C	n	u	n	n	n	n	u	n	n	n	u	PMP22 prot conf=n
SMILES	S16 viability	PMP22 txn prim	p53null 39C kill	mTORC1 inh	p53null 32C tox	OvCa metastasis	NLuc sat counter	NLuc Km counter	FLuc ctr PMP22	S16 viab conf	PMP22 txn conf	others
CC(C)(C)c1ccc(C(=O)NCC(c2cccs2)S(=O)(=O)c2ccccc2)cc1 (stereo unspecified)	u	u	n	n	n	n	x	x	x	x	x
CCOC(=O)c1cc2c(=O)n3ccccc3nc2n(Cc2ccco2)c1=NC(=O)c1cc(C)cc(C)c1	u	5.6µM	u	n	u	n	u	u	n	u	4.6µM	PMP22 prot conf=u
O=C(CCn1cnnn1)Nc1cc(C(F)(F)F)cc(C(F)(F)F)c1	n	3.95µM	n	n	n	n	n	n	n	n	u
O=C(Nc1ccccc1)Nc1nnc(SCC(=O)N2CCCCC2)s1	n	n	n	n	n	n	x	x	x	x	x
Cc1ccc(C)c(NC(=O)CSc2c3c(nc4ccc(Cl)cc24)CCCC3)c1	n	15µM	n	n	n	n	n	n	n	n	u
COc1cccc(OC)c1-c1cc(C(=O)NC2(C(=O)O)C3CC4CC(C3)CC2C4)nn1-c1ccnc2cc(Cl)ccc12 (stereo unspecified)	x	x	x	x	x	n	x	x	x	x	x
C#CCN(C)CC1=Cc2ccccc2Oc2ccccc21	x	x	x	x	x	n	x	x	x	x	x

Screening results deposited in PubChem BioAssay by National Center for Advancing Translational Sciences (NCATS).
